FXIIa mix inh: human factor XIIa inhibitors, primary screen, biochemical, pooled compound mixtures, fluorogenic substrate; purified FXIIa; inhibition, % at 5 µM; actives 0.2% (n = 62,000)
FXIa inh mix: FXIa protease inhibitors in compound pools, primary screen, biochemical, 10-compound mixtures | inhibition, % at 5 µM | purified FXIa, fluorogenic substrate, pooled mixtures | actives 0.19% (n = 62,000) | AID 680, 2007 | Coagulation factor XI (Homo sapiens), P03951;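 further: each value is inhibition by a whole ten-compound pool holding the compound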
TNAP act DEA: human TNAP enzyme activators, primary screen, biochemical, luminescent, intermediate phosphate acceptor level | Alkaline phosphatase, tissue-nonspecific isozyme (Homo sapiens), P05186 | purified TNAP, CDP-star luminescence, 100 mM DEA, 30 min; stronger effect = higher value; scale: 0 levamisole-inhibited, 1 vehicle-only enzyme | activation factor at 20 µM | AID 813, 2007 | 64,000 tested, under 10 active;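 active means activation factor of at least 2 at 20 µM, relative to controls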
D1 mod: D1 CRE-luciferase signal change, two-sided – cell-based, HEK293 D1, dopamine EC30, D1 allosteric modulator project, primary screen; D(1A) dopamine receptor (Homo sapiens), P21728; dopamine EC30 potentiation; actives deviate in either direction; B-score at 10 µM; actives 5.9% (n = 58,000); AID 641, 2007;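 active means luminescence count or its row- and column-corrected plate score outside the 99.7% band of the plate's sample wells, on either side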
HePTP inh: inhibitors of human HePTP phosphatase, primary screen, biochemical, absorbance, leukemia target. Tyrosine-protein phosphatase non-receptor type 7 (Homo sapiens), P35236. recombinant HePTP phosphatase activity, OD absorbance. inhibition, % at 20 µM. actives 0.64% (n = 110,000). AID 521, 2006; in the data active means inhibition above about 50%
Candida biofilm: clotrimazole potentiators killing Candida biofilms, primary screen, with clotrimazole, Alamar Blue | C. albicans biofilm + clotrimazole | inhibition, % at 6 µM | actives 0.14% (n = 85,000);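 active means inhibition above 20%; inactive means inhibition below 20%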;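 further: preformed 24 hr biofilms exposed to compound for 48 hr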
D1 mod confirm: D1 receptor positive allosteric modulators, retest, confirmation, cell-based, HEK293 D1, CRE-luciferase, duplicate. shares compounds with D1 mod. AID 642, 2007. actives 88% (n = 2,200). luminescence at 10 µM. dopamine EC30 potentiation; stronger effect = higher value;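 active means luminescence in either of two replicates above the same-plate mean plus 3 SD of the low-dose dopamine control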
D1 no dopamine: D1 receptor agonism without dopamine, confirmation, mechanism study for D1 allosteric modulator project, cell-based, HEK293 D1, CRE-luciferase, secondary assay 1; shares compounds with D1 mod; luminescence, no dopamine; stronger effect = higher value; luminescence at 10 µM; actives 0.8% (n = 1,900); AID 646, 2007; in the data active means luminescence above about 3900
Isoprot counter: isoproterenol response counter-screen activity for D1 modulators; shares compounds with D1 mod; HEK293 D1 CRE-luciferase, isoproterenol EC30 counter-screen; stronger effect = higher value; luminescence at 10 µM; actives 63% (n = 2,200); AID 647;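 active means luminescence in either replicate above plate mean of wells with a partly effective reference agonist dose plus 3 SD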;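 further: isoproterenol raises cAMP through native beta-adrenoceptor Gs so signal bypasses D1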
Numbers stand for hits; n = inactive; x = not tested or not shown. Many of the other results were omitted from the sample, so hits are more common in it than they were. Unless noted, no stated cut-off is given here; in the data, active means inhibition above about 20% (passing the limit was not always enough); inactive means the rest.

SMILES	FXIIa mix inh	FXIa inh mix	TNAP act DEA	D1 mod	HePTP inh	Candida biofilm	D1 mod confirm	D1 no dopamine	Isoprot counter
CCOC(=O)C1CCCN(C(=O)c2cc(Cl)ccc2Cl)C1 (stereo unspecified)	n	n	n	4.2	n	n	5420	n	n
O=C(CN(C(=O)CSc1nnc(COc2ccccc2)o1)c1ccc(F)cc1)NC1CCCCC1	n	n	n	3.2	n	x	n	n	n
Cc1ccc(Cn2c(=O)n(Cc3ccco3)c(=O)c3ccccc32)cc1	n	n	n	12.1	n	n	15080	n	4524
Cc1ccc2nc(Nc3ccccc3)c(/C=N/O)c(=O)n2c1	x	x	x	10	n	n	17088	n	3560
CC(=O)CC(=O)Nc1ccc2c(c1)OCO2	x	x	x	x	n	x	x	x	x
Cc1ccc(C)c(NC(=S)Nc2ccc(F)cc2)c1	x	x	x	x	n	x	x	x	x
COc1ccc(CCNC(=O)C2CC(=O)N(c3ccccc3)C2)cc1OC (stereo unspecified)	n	n	n	2.9	n	n	n	n	n
O=C1C(Cl)=C(Nc2ccccc2)C(=O)N1c1cccc(Cl)c1	x	x	x	x	n	x	x	x	x
N=c1c(S(=O)(=O)c2ccccc2)cc2c(=O)n3ccccc3nc2n1CC1CCCO1 (stereo unspecified)	n	n	n	7.6	n	n	10760	n	3592
Cc1ccc(N2CCN(/N=C\c3ccccc3[N+](=O)[O-])CC2)cc1	x	x	x	x	n	x	x	x	x
O=c1[nH]c(C2CCCN(S(=O)(=O)c3ccccc3)C2)nc2c1nnn2Cc1ccccc1 (stereo unspecified)	n	n	n	4.2	n	n	10532	x	3344
C=CCn1c(SCc2nc3c(c(=O)[nH]c(=O)n3CCCC)n2CCC)nnc1-c1ccccc1	n	n	n	3.83	n	x	9252	n	n
C=CCNC(=O)c1ccccc1NC(=O)c1ccccc1	n	n	n	8.3	n	n	16308	n	n
COC(=O)c1cc(OC)c(OC)cc1N=CC1=C(O)CC(C)(C)CC1=O	n	n	n	4.1	n	n	9648	n	4512
O=C(OCn1nnc2ccccc2c1=O)C1CCN(S(=O)(=O)c2cccs2)CC1	n	n	n	4	n	n	11392	n	n
COc1cccc(C2NC(=O)NC(C)=C2C(=O)Nc2ccccc2C)c1 (stereo unspecified)	n	n	n	n	n	n	x	x	x
CCn1c(=O)cc(SCC(=O)Nc2ccc3c(c2)OCO3)c2ccccc21	n	n	n	5.2	n	n	9432	n	n
O=C(Nc1ccccc1C(F)(F)F)N1CCN(c2ccc3nnc(-c4ccc(F)cc4)n3n2)CC1	n	n	n	3.9	n	x	7116	n	3496
O=C(CCCn1c(=O)c2ccccc2n(Cc2ccccc2)c1=O)NCc1ccco1	n	n	n	2.99	n	n	8576	n	2992
N#Cc1cn(-c2ccccc2)nc1-c1ccccc1	n	n	n	5.7	n	n	9992	n	n
Cc1cc2c(cc1C)CN(c1ccc(C=Nc3ccc(Cl)cc3)cc1)C2	x	x	x	x	n	x	x	x	x

Screening data as filed in PubChem.
